Assay [1] addresses Cytochrome P450 2C19 (Homo sapiens) (UniProt P33261). The assay is described as follows: Cytochrome P450 Family 2 Subfamily C Member 19 (CYP2C19) small molecule antagonists: luciferase reporter qHTS assay (AID 1671197). Further: nearly all actives have a fitted effect of over 65% in size. Put shortly:
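Luminescent readout of CYP2C19 activity: luciferin product detected 20 min after adding detection reagent. Before that, compound and enzyme-substrate mix preincubated 10 min at room temperature; NADPH-regenerating system started a 1 h, 37C reaction. Ketoconazole as positive control.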
Background: Reporter assays use an easily measured gene product as a stand-in for the process of interest.

In assay [2] the target is Cytochrome P450 2C9 (Homo sapiens) (UniProt P11712). The assay is described as follows: Cytochrome P450 Family 2 Subfamily C Member 9 (CYP2C9) small molecule antagonists: luciferase reporter qHTS assay (AID 1671198). Further: nearly all actives have a fitted effect of over 50% in size. The method, boiled down:
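P450-Glo proluciferin substrate with CYP2C9 enzyme; 10 min RT preincubation, then NADPH regeneration 1 h at 37C; luciferin detection reagent 20 min RT, luminescence in relative luminescence units.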

The target in assay [3] is Cytochrome P450 1A2 (Homo sapiens) (UniProt P05177). Briefly: Cytochrome P450 Family 1 Subfamily A Member 2 (CYP1A2) small molecule antagonists: luciferase reporter qHTS assay (AID 1671199). Further: nearly all actives have a fitted effect of over 50% in size. Put shortly: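 Inhibition of CYP1A2 conversion of proluciferin to luciferin, detected by luminescence. Reaction run 1 h at room temperature with NADPH regeneration after brief compound preincubation.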

Assay [4] has as its target Cytochrome P450 3A4 (Homo sapiens) (UniProt P08684). The assay is described as follows: Cytochrome P450 Family 3 Subfamily A Member 4 (CYP3A4) small molecule antagonists: luciferase reporter qHTS assay (AID 1671201). Further: nearly all actives have a fitted effect of over 50% in size. Put shortly: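 Proluciferin-to-luciferin conversion by CYP3A4, NADPH-regenerated, 1 h RT; luminescence read as RLU. Ketoconazole as control.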
The target in assay [5] is Voltage-gated inwardly rectifying potassium channel KCNH2 (Homo sapiens) (UniProt Q12809). The assay is described as follows: Human Ether-a-go-go-Related Gene (hERG) channel small molecule antagonists: fluorescence cell-based qHTS assay (AID 1671200). Further: nearly all actives have a fitted effect of over 50% in size. The method, boiled down:
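Kinetic two-minute fluorescence traces, sampled at 1 s, were collected following thallium stimulus of U2OS cells (1000 per well) that had been cultured overnight at 37 C and loaded with FluxOR II.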
For orientation: Block of hERG is tested as a sign of cardiac risk.

Experimental findings from PubChem BioAssay (Tox21) are described below.

Results filed as inconclusive are left out. A number with no mark means an inactive call. Calls of active or inactive are those of the source. The call rests on the fitted dose curve; in most records, active means well fitted curve in the direction sought with a large enough effect in the repeat runs; inconclusive means weak or mixed curves; inactive means no such curve, though single readings can be large; an effect the other way counts as inactive or inconclusive.
Potency means the concentration at half of the fitted maximal effect.

Chain of Cytochrome P450 3A4 (Homo sapiens) (P08684 whole entry, looked up): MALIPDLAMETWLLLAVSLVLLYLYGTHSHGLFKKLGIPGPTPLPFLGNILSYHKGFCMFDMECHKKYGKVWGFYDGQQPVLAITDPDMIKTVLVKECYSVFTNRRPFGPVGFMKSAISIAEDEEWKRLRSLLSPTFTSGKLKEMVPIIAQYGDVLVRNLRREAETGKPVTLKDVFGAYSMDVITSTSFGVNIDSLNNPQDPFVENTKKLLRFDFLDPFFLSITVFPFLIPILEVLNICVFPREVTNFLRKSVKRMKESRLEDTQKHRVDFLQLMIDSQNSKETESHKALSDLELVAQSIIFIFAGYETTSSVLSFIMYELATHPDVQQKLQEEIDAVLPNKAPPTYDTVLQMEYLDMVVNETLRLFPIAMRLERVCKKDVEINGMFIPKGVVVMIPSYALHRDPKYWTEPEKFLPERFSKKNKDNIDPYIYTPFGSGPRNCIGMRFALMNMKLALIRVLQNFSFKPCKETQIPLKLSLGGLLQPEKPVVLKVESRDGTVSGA
Chain of Cytochrome P450 1A2 (Homo sapiens) (P05177 whole entry, looked up): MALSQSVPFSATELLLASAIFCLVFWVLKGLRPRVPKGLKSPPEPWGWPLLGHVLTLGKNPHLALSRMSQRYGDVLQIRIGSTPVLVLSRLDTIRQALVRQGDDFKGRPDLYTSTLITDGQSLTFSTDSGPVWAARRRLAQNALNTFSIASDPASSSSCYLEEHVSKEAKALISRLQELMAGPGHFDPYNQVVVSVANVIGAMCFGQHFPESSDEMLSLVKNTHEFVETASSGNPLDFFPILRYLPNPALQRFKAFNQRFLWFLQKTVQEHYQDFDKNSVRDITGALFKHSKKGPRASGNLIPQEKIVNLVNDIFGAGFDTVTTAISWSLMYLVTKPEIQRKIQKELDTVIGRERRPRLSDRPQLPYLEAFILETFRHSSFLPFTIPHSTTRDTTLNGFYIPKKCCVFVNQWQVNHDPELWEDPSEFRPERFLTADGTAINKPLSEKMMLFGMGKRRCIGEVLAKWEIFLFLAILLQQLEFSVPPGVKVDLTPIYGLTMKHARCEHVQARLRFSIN
Chain of Cytochrome P450 2C19 (Homo sapiens) (P33261 whole entry, looked up): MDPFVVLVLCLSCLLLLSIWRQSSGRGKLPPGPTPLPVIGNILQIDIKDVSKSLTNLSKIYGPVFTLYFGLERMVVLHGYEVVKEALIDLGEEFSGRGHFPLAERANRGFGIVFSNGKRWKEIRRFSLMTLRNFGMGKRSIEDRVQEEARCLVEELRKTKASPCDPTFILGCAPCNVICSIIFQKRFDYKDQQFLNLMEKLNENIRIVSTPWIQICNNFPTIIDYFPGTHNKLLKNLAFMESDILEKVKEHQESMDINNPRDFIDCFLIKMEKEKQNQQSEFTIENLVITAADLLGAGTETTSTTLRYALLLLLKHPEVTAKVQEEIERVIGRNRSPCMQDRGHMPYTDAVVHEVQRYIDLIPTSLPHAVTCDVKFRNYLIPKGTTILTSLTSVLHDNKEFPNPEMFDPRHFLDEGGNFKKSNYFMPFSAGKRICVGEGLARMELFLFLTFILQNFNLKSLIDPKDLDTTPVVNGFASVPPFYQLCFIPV
Chain of Voltage-gated inwardly rectifying potassium channel KCNH2 (Homo sapiens) (Q12809 whole entry, looked up): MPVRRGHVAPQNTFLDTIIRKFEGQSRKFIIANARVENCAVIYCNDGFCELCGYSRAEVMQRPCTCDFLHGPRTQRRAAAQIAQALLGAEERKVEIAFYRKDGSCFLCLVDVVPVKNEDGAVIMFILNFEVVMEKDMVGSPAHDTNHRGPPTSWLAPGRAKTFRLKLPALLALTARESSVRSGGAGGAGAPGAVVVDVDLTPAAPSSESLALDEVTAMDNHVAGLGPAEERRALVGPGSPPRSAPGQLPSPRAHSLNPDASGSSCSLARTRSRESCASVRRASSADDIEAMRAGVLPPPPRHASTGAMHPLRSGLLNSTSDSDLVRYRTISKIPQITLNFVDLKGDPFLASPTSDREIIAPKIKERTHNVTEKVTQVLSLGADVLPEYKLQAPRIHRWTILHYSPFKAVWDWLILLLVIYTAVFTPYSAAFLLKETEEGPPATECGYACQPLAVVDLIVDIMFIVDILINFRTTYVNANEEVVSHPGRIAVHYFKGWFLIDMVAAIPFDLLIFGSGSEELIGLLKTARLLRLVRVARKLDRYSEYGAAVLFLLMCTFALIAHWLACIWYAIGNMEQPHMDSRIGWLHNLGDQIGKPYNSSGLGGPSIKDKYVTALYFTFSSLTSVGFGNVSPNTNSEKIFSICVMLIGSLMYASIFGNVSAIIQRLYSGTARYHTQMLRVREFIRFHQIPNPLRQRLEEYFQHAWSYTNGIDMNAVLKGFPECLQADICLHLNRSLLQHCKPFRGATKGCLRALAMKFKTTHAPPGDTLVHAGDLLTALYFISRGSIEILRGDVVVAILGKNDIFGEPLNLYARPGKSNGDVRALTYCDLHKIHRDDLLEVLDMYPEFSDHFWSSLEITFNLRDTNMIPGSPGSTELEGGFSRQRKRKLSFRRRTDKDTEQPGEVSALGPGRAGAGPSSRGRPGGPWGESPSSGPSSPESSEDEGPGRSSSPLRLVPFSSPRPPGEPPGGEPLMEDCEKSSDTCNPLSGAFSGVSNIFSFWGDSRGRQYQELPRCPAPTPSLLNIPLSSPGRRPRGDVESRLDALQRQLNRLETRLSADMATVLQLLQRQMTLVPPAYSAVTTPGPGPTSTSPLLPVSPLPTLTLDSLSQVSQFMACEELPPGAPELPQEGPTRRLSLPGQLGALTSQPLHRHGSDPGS
Chain of Cytochrome P450 2C9 (Homo sapiens) (P11712 whole entry, looked up): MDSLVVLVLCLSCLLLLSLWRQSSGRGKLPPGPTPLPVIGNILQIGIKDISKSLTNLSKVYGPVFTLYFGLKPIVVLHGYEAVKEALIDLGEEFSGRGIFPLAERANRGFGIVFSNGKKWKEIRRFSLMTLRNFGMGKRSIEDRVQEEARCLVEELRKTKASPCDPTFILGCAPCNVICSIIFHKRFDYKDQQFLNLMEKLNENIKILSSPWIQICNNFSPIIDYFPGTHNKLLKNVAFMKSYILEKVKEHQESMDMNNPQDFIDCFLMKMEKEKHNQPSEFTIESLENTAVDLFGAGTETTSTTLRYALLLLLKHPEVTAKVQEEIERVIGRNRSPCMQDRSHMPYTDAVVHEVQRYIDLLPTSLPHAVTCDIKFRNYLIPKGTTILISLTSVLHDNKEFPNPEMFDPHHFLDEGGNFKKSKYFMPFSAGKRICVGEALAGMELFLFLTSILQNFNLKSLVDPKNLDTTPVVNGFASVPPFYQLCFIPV

Take `CC(C)(COC(=O)c1ccccc1)COC(=O)c1ccccc1`: the values for the Potency in assay [1], in assay [2] and in assay [3] were 20 µM (active), 6.33 µM (active) and 39.9 µM (active), respectively. Further, in assay [4], the Potency entry is “inactive”.

`CCCCCCCCCc1ccc(OCCOCCO)cc1`: the Potency in assay [1] is 16.7 µM (active); in assay [2], 10.6 µM (active); in assay [5], 8.17 µM (active); in assay [4], 8.39 µM (active). For the same molecule, the Potency result in assay [3] was “inactive”.

Consider `O=[N+]([O-])c1ccc(NCCO)c(OCCO)c1`, for which the Potency entry in assay [1], in assay [2] and in assay [4] was “inactive” in each case. Also, the Potency in assay [3] is 17.9 µM (active).

Regarding `COc1cc(Cl)c(OC)cc1N`, the Potency in assay [1] was 22.4 µM (active); in assay [2] it was 35.6 µM (active); in assay [3], 5.03 µM (active); in assay [4], 31.7 µM (active).

In the case of `C/C=C(/C(=C/C)c1ccc(OC(C)=O)cc1)c1ccc(OC(C)=O)cc1`, the values for the Potency in assay [1] and in assay [2] were 17.4 µM (active) and 7.76 µM (active), respectively. Further, the Potency result in assay [3] and in assay [4] was “inactive” throughout.

Take `CN1CCC(N(Cc2cccs2)c2ccccc2)CC1`: the Potency result in assay [1], in assay [2], in assay [3] and in assay [4] was “inactive” each time.

With `CCC(Cl)CCC(Cl)C(Cl)CC(Cl)C(Cl)C(Cl)CCl` (stereo unspecified), the Potency entry in assay [1], in assay [2], in assay [3], in assay [5] and in assay [4] was “inactive” each time.

For `CN(C)CCN(Cc1ccsc1)c1ccccn1`, the Potency entry in assay [1], in assay [2], in assay [3], in assay [5] and in assay [4] was “inactive” in each case.

As for `COc1cc2nc(N(C)CCCNC(=O)C3CCCO3)nc(N)c2cc1OC` (stereo unspecified), the Potency entry in assay [1], in assay [2], in assay [3], in assay [5] and in assay [4] was “inactive” throughout.

As for `CC(=O)OC[C@H]1O[C@@H](n2ncc(=O)[nH]c2=O)[C@H](OC(C)=O)[C@@H]1OC(C)=O`, the Potency entry in assay [1], in assay [2], in assay [3], in assay [5] and in assay [4] was “inactive” in each case.

In the case of `CC(=O)NO`, the Potency entry in assay [1], in assay [2], in assay [3], in assay [5] and in assay [4] was “inactive” each time.

As for `COc1ccc(C(=O)c2ccc(OC)cc2O)c(O)c1`, the Potency in assay [1] is 0.802 µM (active); in assay [2], 11.3 µM (active); in assay [3], 0.402 µM (active); in assay [4] it was 25.4 µM (active). For the same molecule, in assay [5], the Potency entry is “inactive”.

Regarding `CC(C)(C)Cl`, the Potency result in assay [1], in assay [2], in assay [3] and in assay [4] was “inactive” each time.

With `CC(C)CC(=O)C1C(=O)c2ccccc2C1=O`, the Potency in assay [1] is 39.9 µM (active); in assay [2], 17.8 µM (active); in assay [3] it was 35.6 µM (active). Also, the Potency entry in assay [4] was “inactive”.

On to `CC(C)(CO)[N+](=O)[O-]`, for which the Potency entry in assay [1], in assay [2], in assay [3] and in assay [4] was “inactive” in each case.

Regarding `CCOC(=O)COC(=O)c1cc(Oc2ccc(C(F)(F)F)cc2Cl)ccc1[N+](=O)[O-]`, the Potency in assay [1] was 11.2 µM (active); in assay [2] it was 6.33 µM (active); in assay [3] it was 22.4 µM (active). Further, the Potency result in assay [4] is “inactive”.

Regarding `O=C1CCCCCCCCCCCC(=O)OCCO1`, the Potency in assay [1] is 71 µM (active); in assay [2], 63.3 µM (active); in assay [3] it was 39.9 µM (active); in assay [4] it was 35.6 µM (active).

`COc1ccc(C(=O)Nc2nc3ccccc3c(NCc3ccccc3)c2C#N)cc1`: the Potency was 17.8 µM (active) in assay [1], 2 µM (active) in assay [2], 15.9 µM (active) in assay [3] and 4.48 µM (active) in assay [4].

On to `CCN(CC)c1ccc2c(-c3ccccc3C(=O)O)c3ccc(=[N+](CC)CC)cc-3oc2c1`, for which the Potency in assay [1] was 71 µM (active); in assay [2] it was 28.3 µM (active); in assay [3] it was 35.6 µM (active); in assay [4], 12.6 µM (active). The Potency entry in assay [5] is “inactive”.

Regarding `CCCCC(CC)CN1C(=O)C2C3C=CC(C3)C2C1=O` (stereo unspecified), the Potency was 3.56 µM (active) in assay [1], 7.96 µM (active) in assay [2], 17.8 µM (active) in assay [3] and 1 µM (active) in assay [4].

As for `O=[N+]([O-])c1cccc(S(=O)(=O)O)c1`, the Potency in assay [1] is 32.2 µM (active); in assay [2], 32.2 µM (active); in assay [3] it was 40.5 µM (active); in assay [5] it was 22.2 µM (active); in assay [4], 36.1 µM (active).

As for `N=c1ccn2c(n1)O[C@H]1[C@H](O)[C@@H](CO)O[C@H]12`, the Potency entry in assay [1], in assay [2], in assay [3] and in assay [4] was “inactive” each time.

`CCOC(=O)C(O)c1ccccc1` (stereo unspecified): the Potency result in assay [1], in assay [2], in assay [3], in assay [5] and in assay [4] was “inactive” each time.

In the case of `CN1CCN(C(c2ccccc2)c2ccccc2)CC1`, the Potency result in assay [1], in assay [2], in assay [3] and in assay [4] was “inactive” each time.

For the molecule `CN(C)c1ccc(CCO)cc1`, the Potency was 28.1 µM (active) in assay [1], 19.9 µM (active) in assay [2] and 35.4 µM (active) in assay [3]. Also, the Potency result in assay [4] was “inactive”.

`C=CCOC(=O)CCC1CCCCC1`: the Potency entry in assay [1], in assay [2], in assay [3], in assay [5] and in assay [4] was “inactive” throughout.

As for `CC(C)OC(=O)C(C)N(C(=O)c1ccccc1)c1ccc(F)c(Cl)c1` (stereo unspecified), the Potency was 3.56 µM (active) in assay [1], 7.96 µM (active) in assay [2], 63.3 µM (active) in assay [3] and 89.4 µM (active) in assay [4]. Moreover, in assay [5], the Potency result was “inactive”.

For the molecule `CCCCC`, the Potency result in assay [1], in assay [2] and in assay [4] was “inactive” each time. The Potency in assay [3] was 78.4 µM (active).

As for `CN1C[C@H]2c3ccccc3Oc3ccc(Cl)cc3[C@@H]2C1`, the Potency result in assay [1], in assay [2] and in assay [4] was “inactive” each time. The Potency in assay [3] is 7.76 µM (active).

Take `OC[C@H]1O[C@@H](OCCc2ccc(O)cc2)[C@H](O)[C@@H](O)[C@@H]1O`: the Potency entry in assay [1], in assay [2], in assay [3] and in assay [4] was “inactive” in each case.

For the molecule `COS(=O)(=O)C(F)(F)F`, the Potency entry in assay [1], in assay [2], in assay [5] and in assay [4] was “inactive” each time.
